According to PubChem BioAssay (NCATS):
Inconclusive results are not listed. Where a structure was tested more than once in an assay, its records may differ in their call. Calls of active or inactive are those of the source. Calls come from the whole dose curve; as a rule, active = well fitted curve in the direction sought with a large enough effect; inconclusive = small, poorly fitted or top-dose-only effect, or another doubt; inactive = no such curve, though single readings can be large; an effect the other way counts as inactive or inconclusive.

Tests used:
[1] = biological target: Glutathione peroxidase 1 (Homo sapiens) (UniProt P07203); test: Primary qHTS Assay for Inhibitors of Recombinant Selenoprotein Glutathione Peroxidase 1 (GPX1) (AID 1845191); note: nearly all actives have a fitted effect of over 65% in size; note: potency is the fitted concentration of half-maximal effect
Method in brief: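 GPX1 10 nM, GR 100 nM, GSH 1 mM, NADPH 0.5 mM, CHP 0.5 mM (final). 30-min cpd preincubation, RT. Ex340/Em450 read t=0, t=15 min.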

[2] = biological target: Luciferin 4-monooxygenase (Photinus pyralis) (UniProt P08659); test: Primary firefly luciferase (FLuc) qHTS assay for identification of artifact compounds. (AID 1845220); note: nearly all actives have a fitted effect of over 60% in size; note: potency is the fitted concentration of half-maximal effect
Method in brief: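 Reaction readout was CCD-imaged luminescence, taken 5 min after adding 10 nM purified firefly enzyme to compound-treated wells holding 10 uM luciferin and ATP in pH 7.6 buffer.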

[3] = Primary fluorescence-based thiol-reactive (MSTI) qHTS assay for identification of artifact compounds. (AID 1845221);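 note: thiol-reactive compounds lower the probe fluorescence signal; nearly all actives have a fitted effect of over 65% in size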
Method in brief: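 qHTS titration of compound; 4 uM MSTI, PBS pH 7.4, 2% DMSO; 1 h RT, dark; fluorescence 525/598 nm; normalized to Acetyl-MSTI and MSTI; 4-parameter Hill fit.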

[4] = system: Nanoluciferase (engineered Oplophorus gracilirostris luciferase); test: Primary Nanoluciferase (NLuc) qHTS assay for identification of artifact compounds. (AID 1845222);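 note: NLuc secreted into diluted conditioned medium of S16 cells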
Method in brief: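 Concentration-response data were obtained by luminescence after 5 min with Nano-Glo substrate at 1:100. The enzyme was diluted S16 NLuc-expressing cell medium, preincubated with compound for 15 min at RT. Curves were fitted with a 4-parameter Hill model.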

[5] = Primary redox qHTS assay for identification of artifact compounds. (AID 1845223)
Method in brief: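 Redox-cycling detection via DTT (250 uM final) oxidation coupled to Amplex Red (25 uM)/HRP (250 mU/mL) in HBSS. 15 min preincubation plus 30 min after DTT, room temperature. Ex/Em 525/598 nm; 4-parameter Hill fit against DMSO and 10 uM DA3003.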

[6] = Quantitative High-Throughput drug screen in 47 multiple myeloma cell lines against the NCATS MIPE library collection: EJM_DSMZ cell viability assay (AID 1918926; note: nearly all actives have a fitted effect of over 30% in size; note: potency is the fitted concentration of half-maximal effect)
Method in brief: (§1)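 CellTiter-Glo luminescence (ATP) after 48 h compound exposure, 37C/5% CO2; 500 cells/well; MIPE 4.0 approved/investigational drugs pinned in; DMSO = 100%, media only = 0% viability.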

[7] = Quantitative High-Throughput drug screen in 47 multiple myeloma cell lines against the NCATS MIPE library collection: ARP1_JJKsccF8 cell viability assay (AID 1918928; note: nearly all actives have a fitted effect of over 40% in size; note: potency is the fitted concentration of half-maximal effect)
Method in brief: (§2)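 Viability screen: myeloma cells (500/well) incubated 48 h at 37 °C, humidified 5% CO2, with pinned library compounds; CellTiter-Glo added, luminescence read; DMSO wells set 100%, medium-only wells 0%.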

[8] = Quantitative High-Throughput drug screen in 47 multiple myeloma cell lines against the NCATS MIPE library collection: Karpas620_DSMZ cell viability assay (AID 1918959); note: nearly all actives have a fitted effect of over 30% in size; note: potency is the fitted concentration of half-maximal effect
Method in brief: (§3)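 Relative luminescence from CellTiter-Glo served as the viability signal, referenced to DMSO-treated (100%) and cell-free medium (0%) controls. Treatment lasted 48 hours at 37C with 500 cells per well.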

[9] = Quantitative High-Throughput drug screen in 47 multiple myeloma cell lines against the NCATS MIPE library collection: JIM3_ECACC cell viability assay (AID 1918963; note: nearly all actives have a fitted effect of over 35% in size; note: potency is the fitted concentration of half-maximal effect)
Method in brief: as §3

[10] = biological target: Phospholipid hydroperoxide glutathione peroxidase GPX4 (Homo sapiens) (UniProt P36969); test: Primary qHTS Assay for Inhibitors of Recombinant Selenoprotein Glutathione Peroxidase 4 (GPX4) (AID 1845192); note: nearly all actives have a fitted effect of over 65% in size; note: potency is the fitted concentration of half-maximal effect
Method in brief: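 qHTS, GR-coupled: GPX4 200 nM + cpd 30 min RT → GSH 1 mM, NADPH 0.5 mM, GR 100 nM → CHP 0.5 mM start; fluor 340/450 at t0 and t15 min; no-enzyme wells as control.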

[11] = Quantitative High-Throughput drug screen in 47 multiple myeloma cell lines against the NCATS MIPE library collection: Delta47_JCRB cell viability assay (AID 1918925; note: nearly all actives have a fitted effect of over 45% in size; note: potency is the fitted concentration of half-maximal effect)
Method in brief: as §1

[12] = Quantitative High-Throughput drug screen in 47 multiple myeloma cell lines against the NCATS MIPE library collection: KMM1_JCRB cell viability assay (AID 1918960); note: nearly all actives have a fitted effect of over 30% in size; note: potency is the fitted concentration of half-maximal effect
Method in brief: as §2

[13] = Quantitative High-Throughput drug screen in 47 multiple myeloma cell lines against the NCATS MIPE library collection: KHM11_PLB cell viability assay (AID 1918962); note: nearly all actives have a fitted effect of over 35% in size; note: potency is the fitted concentration of half-maximal effect
Method in brief: as §3

[14] = Quantitative High-Throughput drug screen in 47 multiple myeloma cell lines against the NCATS MIPE library collection: FR4_PLB cell viability assay (AID 1918924; note: nearly all actives have a fitted effect of over 35% in size; note: potency is the fitted concentration of half-maximal effect)
Method in brief: as §3

[15] = Quantitative High-Throughput drug screen in 47 multiple myeloma cell lines against the NCATS MIPE library collection: ARD_JJKsccE7 cell viability assay (AID 1918929; note: potency is the fitted concentration of half-maximal effect)
Method in brief: as §1

[16] = Quantitative High-Throughput drug screen in 47 multiple myeloma cell lines against the NCATS MIPE library collection: Karpas417_ECACC cell viability assay (AID 1918961); settings: Karpas417 myeloma viability, CellTiter-Glo ATP luminescence, 48 h; viability (% of DMSO): at 45.8 µM (top of the series) unless noted; note: potency is the fitted concentration of half-maximal effect
Method in brief: as §3

[17] = Quantitative High-Throughput drug screen in 47 multiple myeloma cell lines against the NCATS MIPE library collection: AMO1_DSMZ cell viability assay (AID 1918927; note: nearly all actives have a fitted effect of over 30% in size; note: potency is the fitted concentration of half-maximal effect)
Method in brief: as §1

Measured: Potency

Glutathione peroxidase 1 (Homo sapiens), sequence (P07203 whole entry, looked up): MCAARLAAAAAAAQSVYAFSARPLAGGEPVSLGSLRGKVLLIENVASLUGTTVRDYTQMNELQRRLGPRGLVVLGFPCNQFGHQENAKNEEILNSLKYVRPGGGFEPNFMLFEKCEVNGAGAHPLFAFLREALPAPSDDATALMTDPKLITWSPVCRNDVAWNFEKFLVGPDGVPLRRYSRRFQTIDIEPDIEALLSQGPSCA
Phospholipid hydroperoxide glutathione peroxidase GPX4 (Homo sapiens), sequence (P36969 whole entry, looked up): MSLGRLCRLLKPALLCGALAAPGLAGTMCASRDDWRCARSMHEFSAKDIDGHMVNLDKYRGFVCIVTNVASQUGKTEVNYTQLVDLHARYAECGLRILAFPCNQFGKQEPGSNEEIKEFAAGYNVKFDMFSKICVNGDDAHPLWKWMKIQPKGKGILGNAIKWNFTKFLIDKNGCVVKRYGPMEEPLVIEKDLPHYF

N#CC[C@H](C1CCCC1)n1cc(-c2ncnc3[nH]ccc23)cn1
active: [1] 25.5 µM | [6] 7.43 µM | [8] 5.26 µM | [9] 6.62 µM
inactive: [2] | [3] | [4] | [5] | [7]

Nc1nc2ccc(OC(F)(F)F)cc2s1
active: [11] 13.2 µM
inactive: [1] | [10] | [6] | [12] | [13] | [9]

O=c1ncn2nc(Sc3ccc(F)cc3F)ccc2c1-c1c(Cl)cccc1Cl
inactive: [1] | [10] | [14] | [9]

Cc1cc(Nc2nc(N[C@@H](C)c3ncc(F)cn3)ncc2Cl)n[nH]1
inactive: [1] | [2] | [3] | [4] | [5] | [11] | [12]
active: [6] 2.64 µM | [9] 8.33 µM

Nc1ccc(S(=O)(=O)Nc2ccnn2-c2ccccc2)cc1
inactive: [1] | [10] | [11] | [6] | [15] | [8] | [12] | [16] | [13] | [9]

O=C(Nc1nc2ccccc2n1CCN1CCOCC1)c1cccc([N+](=O)[O-])c1
inactive: [1] | [10] | [9]
active: [6] 4.18 µM | [15] 4.18 µM | [8] 7.43 µM | [12] 5.26 µM | [16] 4.69 µM

Cn1c(=O)c(F)c(Nc2ccc(I)cc2F)c2c(=O)n(C[C@@H](O)CO)cnc21
inactive: [1] | [10] | [14] | [6]
active: [12] 16.6 µM | [9] 3.32 µM

CCCc1nn(C)c2c(=O)[nH]c(-c3cc(S(=O)(=O)N4CCN(C)CC4)ccc3OCC)nc12
inactive: [1] | [2] | [3] | [4] | [5] | [6] | [17] | [15] | [12] | [16]

Nc1ncnc2nc(-c3ccc(N4CCOCC4)nc3)cc(-c3cccc(Br)c3)c12
inactive: [1] | [10] | [8] | [16] | [13]
active: [9] 18.7 µM

COc1cc(F)c(F)c(Nc2ccc(I)cc2F)c1NS(=O)(=O)C1(C[C@H](O)CO)CC1
active: [16] 16.6 µM | [9] 18.7 µM
inactive: [1] | [2] | [3] | [4] | [5]

Cc1ccc(-n2nc(C(C)(C)C)cc2NC(=O)Nc2ccc(OCCN3CCOCC3)c3ccccc23)cc1
inactive: [1] | [10]
active: [11] 2.64 µM | [6] 18.7 µM | [17] 18.7 µM | [9] 18.7 µM

Cc1ccc(N(CC2=NCCN2)c2cccc(O)c2)cc1
active: [14] 20.9 µM
inactive: [1] | [11] | [6] | [13]

COc1ccc2nc(S(=O)Cc3ncc(C)c(OC)c3C)[nH]c2c1 (configuration not stated)
inactive: [14] | [9]
5.08 µM (active) and inactive: [1]
active: [10] 11.4 µM | [6] 18.7 µM

CNC(=O)c1ccccc1Sc1ccc2c(/C=C/c3ccccn3)n[nH]c2c1
inactive: [1] | [3] | [4] | [5]
active: [2] 1.9 µM

Cc1cccc(-c2nn(C(=S)Nc3ccccc3)cc2-c2ccnc3ccccc23)n1
active: [11] 16.6 µM | [6] 11.8 µM | [9] 13.2 µM
inactive: [1] | [14] | [17] | [8] | [12]

CCC(C)(C)C(=O)O[C@H]1C[C@@H](C)C=C2C=C[C@H](C)[C@H](CC[C@@H]3C[C@@H](O)CC(=O)O3)[C@H]21
active: [17] 18.7 µM | [7] 20.9 µM | [15] 16.6 µM | [12] 26.4 µM | [13] 13.2 µM | [9] 14.8 µM
inactive: [1] | [10] | [6]

NC[C@H](O)c1ccc(O)c(O)c1
inactive: [1] | [10] | [11] | [6] | [17] | [15] | [8] | [12] | [13] | [9]

Cn1cnc([N+](=O)[O-])c1Sc1ncnc2nc[nH]c12
inactive: [1] | [6] | [16]
active: [14] 0.418 µM | [15] 1.18 µM | [12] 2.96 µM | [9] 14.8 µM

Nc1nc2[nH]cc(CCc3ccc(C(=O)N[C@@H](CCC(=O)O)C(=O)O)cc3)c2c(=O)[nH]1
active: [7] 0.418 µM | [12] 0.59 µM | [9] 0.833 µM
inactive: [1] | [10] | [11] | [6] | [8]

CCc1ccc(CCOc2ccc(CC3SC(=O)NC3=O)cc2)nc1 (configuration not stated)
inactive: [1] | [10] | [14] | [17] | [15] | [12] | [13] | [9]
